Source: PubChem
Hits are enriched below; roughly 17% of the tested compounds scored in any of these assays.
HepG2 tox = counter-screen for TGF-b inhibitors: cytotoxicity in HepG2 cells. HepG2 CAGA-GFP viability, ATP luminescence, 18 h. hit rate 0.76% among 410,000. Potency, µM (titrated, usually from 46.1 µM), inactives show at the highest dose activity change, negative = cytotoxicity, usual class: cytotoxic. AID 588856
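HepG2 CAGA-GFP cells (1000/well, DMEM with 1% FBS) received compound, then TGF-beta at 500 pg/mL final, and were incubated 18 hours at 37 degrees C. Viability was read by CellTiter-Glo luminescence. Media-only wells were set as complete cell-killing and DMSO as no toxicity.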
DT40 TDP1 CPT = DT40-hTDP1 cell growth loss with CPT. chicken DT40 Tdp1-/-;hTDP1 cells + 20 nM CPT, ATP luminescence, 48 h. Potency, µM (doses to about 46.2 µM), for the others: at the highest dose activity change, negative = growth inhibition, usual class: inhibitors. hit rate 12% among 420,000. AID 686979; note: % is set by controls: 0 for no effect and ±100 for the full control effect; nearly all actives have a fitted effect of over 55% in size
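Cell growth measured by CellTiter-Glo luminescence after a minimum 48 h, 37 C compound exposure with 20 nM CPT in Tdp1-knockout DT40 cells stably expressing hTDP1, seeded 400/well; qHTS titration format.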
TDP1 cell noCPT = qHTS for Inhibitors of human tyrosyl-DNA phosphodiesterase 1 (TDP1): qHTS in cells in absence of CPT | AID 686978, 2013 | Potency, µM (doses to about 46.2 µM), without a hit: at the top dose activity change, negative = growth inhibition, actives largely listed as inhibitors | hit rate 15% among 420,000 | DT40 Tdp1-/- hTDP1 cells, no CPT, ATP luminescence, 48 h; note: % is set by controls: 0 for no effect and ±100 for the full control effect; nearly all actives have a fitted effect of over 55% in size
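Growth of hTDP1-complemented DT40 Tdp1-knockout cells is measured by ATP luminescence after at least 48 hr compound exposure at 37 °C, with DMSO substituting for the 20 nM CPT used in the parallel screen.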
TGFb SMAD3 inh = blocks TGF-b signaling | hit rate 1.2% among 410,000 | Potency, µM (top dose mostly 46.1 µM), for inactives: at the top dose activity, negative = inhibition, hits mostly inhibitors | AID 588855 | HepG2 CAGA-GFP TGF-b/SMAD3 reporter, GFP fluorescence, 18 h; TGF-beta stimulated, 500 pg/mL final; note: % is set by controls: 0 for no effect and ±100 for the full control effect; nearly all actives have a fitted effect of over 65% in size
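HEPG2 CAGA-GFP cells (1000/well, DMEM with 1% FBS) were pre-incubated 2 h at 37 degrees C, given compound by pin tool, then stimulated with TGF-beta at 500 pg/mL final for 18 h before per-cell GFP fluorescence imaging.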
HT1080 IDH1KD tx = HT-1080 IDH1 knockdown cell toxicity (counter line) | HT-1080 IDH1 knockdown viability, ATP luminescence, 48 h | Potency, µM (series often up to 46.1 µM), inactives show at the top dose activity, negative = toxicity, usual class: cytotoxic | hit rate 2% among 360,000 | AID 686971;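 note: 0% = DMSO wells and -100% = cell-free medium wells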
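% activity derives from luminescence (CellTiter-Glo), normalised to DMSO and no-cell wells. HT-1080-IDH1KD cells, 750/well, had 48 h compound exposure at 37 °C.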
HT1080-NT tox = kills 2HG-producing HT-1080-NT fibrosarcoma cells; Potency, µM (top dose mostly 46.1 µM), without a hit: at the top dose activity, negative = less viability, hits mostly cytotoxic; hit rate 1.6% among 360,000; HT-1080-NT fibrosarcoma viability, CellTiter-Glo ATP luminescence, 48 h;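 note: NT is the 2HG producing partner of a matched IDH1 knockdown line; 0% = DMSO-treated cells and -100% = media-only wells without cells; nearly all actives have a fitted effect of over 55% in size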
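HT-1080-NT fibrosarcoma cells (2HG-overproducing), 750 cells/well in RPMI with 5% FBS, dosed after 2 h and incubated 48 h at 37C. CellTiter-Glo luminescence normalized to DMSO and no-cell wells; concentration-response curves fitted and classed.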
An asterisk follows results filed as active. Calls come from the whole dose curve; as a rule, active = well fitted curve in the direction sought with a large enough effect; inconclusive = small, poorly fitted or top-dose-only effect, or another doubt; inactive = no such curve, though single readings can be large; an effect the other way counts as inactive or inconclusive. Potency is the fitted concentration of half-maximal effect.

How did Cc1cccc(Nc2nnc(-c3ccc(N4CCOCC4)c([N+](=O)[O-])c3)c3ccccc23)c1 do in these assays?
HepG2 tox: -2%; DT40 TDP1 CPT: inconclusive; TDP1 cell noCPT: 18µM*; TGFb SMAD3 inh: -16%; HT1080 IDH1KD tx: -12%; HT1080-NT tox: -21%

Results for Cc1ccc(S(=O)(=O)N2Cc3ccccc3CC2C(=O)NC(C)(C)C)cc1 (configuration not stated) ?
HepG2 tox: -19%; DT40 TDP1 CPT: -25%; TDP1 cell noCPT: -12%; TGFb SMAD3 inh: inconclusive; HT1080 IDH1KD tx: 6%; HT1080-NT tox: 5%

How did COc1ccc(C(=O)NC(c2ccc(Cl)cc2)c2cc(Cl)c3cccnc3c2O)cc1 (configuration not stated) do in these assays?
HepG2 tox: -18%; DT40 TDP1 CPT: 3.7µM*; TDP1 cell noCPT: 4.1µM*; TGFb SMAD3 inh: inconclusive

Results for Cc1[nH]n(-c2ncc(-c3ccccc3)s2)c(=O)c1C(c1ccc(Cl)cc1)C(C#N)C#N (configuration not stated) ?
HepG2 tox: -2%; DT40 TDP1 CPT: inconclusive; TDP1 cell noCPT: inconclusive; TGFb SMAD3 inh: inconclusive; HT1080 IDH1KD tx: 8%; HT1080-NT tox: 7%

How did CCN(CC(=O)Nc1cccc(S(=O)(=O)N2CCCC2)c1)CC(=O)Nc1ccccc1OC do in these assays?
HepG2 tox: 7%; DT40 TDP1 CPT: -3%; TDP1 cell noCPT: inconclusive; TGFb SMAD3 inh: -12%; HT1080 IDH1KD tx: -1%; HT1080-NT tox: -4%

How did O=C1NC(c2ccco2)Nc2sc3c(c21)CCN(Cc1ccccc1)C3 (configuration not stated) do in these assays?
HepG2 tox: 3%; DT40 TDP1 CPT: 23µM*; TDP1 cell noCPT: 16µM*; TGFb SMAD3 inh: 14%; HT1080 IDH1KD tx: -2%; HT1080-NT tox: -8%

How did CN(C)Cc1c(OC(=O)c2ccc(N)cc2)ccc2ccccc12 do in these assays?
HepG2 tox: -14%; DT40 TDP1 CPT: -8%; TDP1 cell noCPT: -27%; TGFb SMAD3 inh: -1%; HT1080 IDH1KD tx: -21%; HT1080-NT tox: -13%

How did CCN1C(=O)[C@H]2[C@H]3CN=C(SCc4ccc(Cl)cc4)N3[C@@](C)(C(=O)OC)[C@H]2C1=O do in these assays?
HepG2 tox: -51%; DT40 TDP1 CPT: inconclusive; TDP1 cell noCPT: inconclusive; TGFb SMAD3 inh: -41%; HT1080 IDH1KD tx: 13%; HT1080-NT tox: 17%

What do the screens show for `N#Cc1c2ccccc2nc2ccccc12`?
HepG2 tox: 1%; DT40 TDP1 CPT: 6%; TDP1 cell noCPT: -6%; TGFb SMAD3 inh: -3%; HT1080 IDH1KD tx: 0%; HT1080-NT tox: 3%

How did C/C(=N/Nc1ccnc2cc(Cl)ccc12)c1ccc(N)cc1 do in these assays?
HepG2 tox: -47%; DT40 TDP1 CPT: 23µM*; TDP1 cell noCPT: 18µM*; TGFb SMAD3 inh: inconclusive; HT1080 IDH1KD tx: inconclusive; HT1080-NT tox: inconclusive

How did C/C(N=Nc1nc2ccccc2s1)=N\Nc1ccccc1O do in these assays?
HepG2 tox: -97%; DT40 TDP1 CPT: 9.2µM*; TDP1 cell noCPT: 2.6µM*; TGFb SMAD3 inh: 11µM*; HT1080 IDH1KD tx: 15µM*; HT1080-NT tox: 13µM*

How did O=C(NCC(c1cccnc1)N1CCc2ccccc2C1)C(=O)Nc1ccc(Cl)cc1 (configuration not stated) do in these assays?
HepG2 tox: -30%; DT40 TDP1 CPT: 12µM*; TDP1 cell noCPT: 8.2µM*; TGFb SMAD3 inh: inconclusive

What do the screens show for `CCOC(=O)c1c(NC(=O)C(C)NCc2ccco2)sc2c1CCC(C)C2` (configuration not stated)?
HepG2 tox: 1%; DT40 TDP1 CPT: inconclusive; TDP1 cell noCPT: 21µM*; TGFb SMAD3 inh: -22%; HT1080 IDH1KD tx: inconclusive; HT1080-NT tox: -25%

Results for Cc1nn(CC(=O)Nc2sc3c(c2C#N)CCC(C(C)(C)C)C3)c(C)c1[N+](=O)[O-] (configuration not stated) ?
HepG2 tox: -18%; DT40 TDP1 CPT: 26µM*; TDP1 cell noCPT: 18µM*; TGFb SMAD3 inh: -19%; HT1080 IDH1KD tx: 24%; HT1080-NT tox: 15%

What do the screens show for `CSc1ccc(CNC(=O)Cn2ccc3cc(S(=O)(=O)N4CCCC4)ccc32)cc1`?
HepG2 tox: -28%; DT40 TDP1 CPT: inconclusive; TDP1 cell noCPT: inconclusive; TGFb SMAD3 inh: 10%

Results for COc1ccc(CCN(C)CC(O)COC(c2ccc(F)cc2)c2ccc(F)cc2)cc1OC (configuration not stated) ?
HepG2 tox: -93%; DT40 TDP1 CPT: 16µM*; TDP1 cell noCPT: inconclusive; TGFb SMAD3 inh: -110%; HT1080 IDH1KD tx: inconclusive; HT1080-NT tox: 23µM*

How did CC1=C(C(=O)OC(C)C)C(c2ccco2)NC(=O)N1 (configuration not stated) do in these assays?
HepG2 tox: 4%; DT40 TDP1 CPT: -16%; TDP1 cell noCPT: -13%; TGFb SMAD3 inh: -16%; HT1080 IDH1KD tx: 12%; HT1080-NT tox: 21%

How did Cc1ccc(C(=O)OCC(=O)c2ccc(Br)cc2)cc1S(=O)(=O)N1CCOCC1 do in these assays?
HepG2 tox: -13%; DT40 TDP1 CPT: -6%; TDP1 cell noCPT: -6%; TGFb SMAD3 inh: -24%; HT1080 IDH1KD tx: -2%; HT1080-NT tox: -2%

What do the screens show for `COc1cccc(CNc2nc(NCC3CC3)nc3ccsc23)c1OC`?
HepG2 tox: -47%; DT40 TDP1 CPT: 9.2µM*; TDP1 cell noCPT: 15µM*; TGFb SMAD3 inh: inconclusive; HT1080 IDH1KD tx: 12µM*; HT1080-NT tox: 23µM*

Results for Cc1ccc(CNC(=O)C2(C)CCN2C(=O)Cc2ccc(-c3ccccc3)cc2)cc1 (configuration not stated) ?
HepG2 tox: -17%; DT40 TDP1 CPT: inconclusive; TDP1 cell noCPT: 23µM*; TGFb SMAD3 inh: 0%; HT1080 IDH1KD tx: inconclusive; HT1080-NT tox: inconclusive

How did CCCC(=O)c1ccc(N2CCN(S(=O)(=O)c3ccc(C)cc3)CC2)c(F)c1 do in these assays?
HepG2 tox: -5%; DT40 TDP1 CPT: inconclusive; TDP1 cell noCPT: 7.1µM*; TGFb SMAD3 inh: -17%; HT1080 IDH1KD tx: 9%; HT1080-NT tox: 6%

How did CC(C)CC(NC(N)=O)C(=O)NCCc1ccc(Cl)cc1Cl (configuration not stated) do in these assays?
HepG2 tox: -19%; DT40 TDP1 CPT: -24%; TDP1 cell noCPT: inconclusive; TGFb SMAD3 inh: -2%; HT1080 IDH1KD tx: 4%; HT1080-NT tox: -3%

Results for COc1ccc(NC(=O)c2cc(C3CC3)nc3c2c(C)nn3-c2ccccc2)cc1 ?
HepG2 tox: -2%; DT40 TDP1 CPT: inconclusive; TDP1 cell noCPT: -51%; TGFb SMAD3 inh: -14%

How did COc1cc(C#N)ccc1OCC(=O)N1CCc2ccccc2C1 do in these assays?
HepG2 tox: 7%; DT40 TDP1 CPT: 12%; TDP1 cell noCPT: -17%; TGFb SMAD3 inh: 4%; HT1080 IDH1KD tx: 14%; HT1080-NT tox: 9%
